Shown are actives, neighbours in structure and some others; about 2.3% of the full set was active somewhere.
Rango dissoc inh – prevents RanGTP from dissociating the Rango-importin beta complex; AID 540253; Biochemical FRET Rango-importin beta, RanGTP-induced dissociation; Potency, µM (series often up to 46.1 µM), inactives show at the highest dose activity change, negative = inhibition; O95149+P62826; 340,000 compounds, 0.071% hits; calls by dose curve; note: % of control where 0% means no effect; nearly all actives have a fitted effect of over 45% in size
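Quantitative HTS using a FRET biosensor: 0.1 uM Rango, 0.25 uM importin beta, 0.6 uM Ran, 2 mM GTP, 0.2 uM RCC1 final, PBS with DTT, Tween-20 and BSA. Post-read taken 45 min after Ran addition.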
Rango complex inh – inhibitors of Rango-importin beta complex formation. Q14974. Rango CFP/YFP FRET sensor + importin beta, 45 min. Potency, µM (series often up to 92.2 µM), for inactives: top-dose inhibition of complex formation. 340,000 compounds, 0.031% hits; calls by dose curve;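 note: 0% = DMSO wells and 100% = buffer wells lacking importin beta; nearly all actives have a fitted effect of over 15% in size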
Target sequence (Q14974 whole entry, looked up): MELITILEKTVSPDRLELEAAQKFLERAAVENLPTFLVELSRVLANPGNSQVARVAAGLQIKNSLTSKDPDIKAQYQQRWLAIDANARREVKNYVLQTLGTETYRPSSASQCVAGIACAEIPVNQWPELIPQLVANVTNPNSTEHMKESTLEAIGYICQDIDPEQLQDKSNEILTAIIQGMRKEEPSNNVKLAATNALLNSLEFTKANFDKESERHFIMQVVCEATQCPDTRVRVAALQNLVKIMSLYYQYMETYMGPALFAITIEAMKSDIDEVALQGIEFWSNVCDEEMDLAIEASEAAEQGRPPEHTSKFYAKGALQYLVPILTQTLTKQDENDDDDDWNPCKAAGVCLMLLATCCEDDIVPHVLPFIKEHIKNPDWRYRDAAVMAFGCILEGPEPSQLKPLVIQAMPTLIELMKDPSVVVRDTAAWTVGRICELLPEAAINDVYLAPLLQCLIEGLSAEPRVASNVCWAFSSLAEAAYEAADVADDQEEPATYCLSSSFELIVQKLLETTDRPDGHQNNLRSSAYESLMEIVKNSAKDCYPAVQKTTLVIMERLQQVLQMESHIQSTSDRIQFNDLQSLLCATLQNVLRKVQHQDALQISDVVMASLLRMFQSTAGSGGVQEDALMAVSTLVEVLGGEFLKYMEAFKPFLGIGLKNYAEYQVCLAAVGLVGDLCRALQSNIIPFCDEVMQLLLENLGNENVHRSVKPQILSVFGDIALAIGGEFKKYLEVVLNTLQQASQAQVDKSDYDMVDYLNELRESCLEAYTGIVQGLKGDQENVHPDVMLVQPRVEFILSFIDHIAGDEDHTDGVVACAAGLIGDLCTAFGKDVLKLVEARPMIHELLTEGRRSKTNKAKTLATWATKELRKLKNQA
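FRET biosensor Rango (snurportin 1 IBB between N-terminal EYFP and C-terminal Cerulean), 50 nM in PBS/1 mM DTT/0.02% Tween-20/0.1% BSA, preincubated 5 min RT with compound; 0.125 microM importin beta added, 45 min RT, CFP/YFP FRET ratio read.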
Nrf2 inh – Nrf2 pathway inhibition; AID 504444; A549 ARE-Fluc reporter, luciferase luminescence, 18-24 h; 360,000 compounds, 2.1% hits; Potency, µM (titrated, usually from 46 µM), for the others: at the highest dose activity change, negative = inhibition, actives largely listed as inhibitors; note: % is set by controls: 0 for no effect and ±100 for the full control effect; nearly all actives have a fitted effect of over 60% in size
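A549 ARE_Fluc cells (5000/well, 5% FBS OPTI-MEM) pre-incubated 2 h, then treated with compounds 18-24 h at 37C/5% CO2 in concentration-response. CellTiter-Fluor viability read first; BugLite luciferase luminescence after 15 min at room temperature gives Nrf2 activity.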
Nrf2 activator – Nrf2 pathway activation. AID 624171. 410,000 compounds, 0.31% hits. Potency, µM (top dose mostly 46.1 µM), inactives show at the top dose activation, most hits filed as activators. AREc32 ARE-luciferase reporter (MCF7-derived line), luminescence, 24 h; note: % of control where 0% means no effect; nearly all actives have a fitted effect of over 65% in size
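AREc32_Fluc, 1000 cells/well, OPTI-MEM + 5% FBS, o/n 37 deg C 5% CO2; 23 nL cpd by pin tool, 24 hr; Steady-Glo 30 min RT, luminescence.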
A549 tox – kills or reduces viability of A549 cells in Nrf2 counter-screen; A549 ARE-Fluc cells, CellTiter-Fluor viability, 18-24 h; 390,000 compounds, 0.16% hits; Potency, µM (top dose mostly 46 µM), for the others: top-dose activity change, negative = cytotoxicity, actives largely listed as inhibitors; note: % is set by controls: 0 for no effect and ±100 for the full control effect
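A549 ARE-Fluc cells in 5% FBS OPTI-MEM, 5000 cells/well, rested 2 h then exposed to compounds in concentration-response for 18-24 h at 37 °C. Viability by CellTiter-Fluor fluorescence (Ex 405/Em 525) after 30 min; luciferase luminescence (BugLite, 15 min, RT) read afterwards.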
* marks the source's active call; other numbers are inactive results; ? = inconclusive; nt = no result given; ! = not active in a repeat; [ ] = remark or other dose. Unless noted, calls come from the whole dose curve; as a rule, active = well fitted curve in the direction sought with a large enough effect; inconclusive = small, poorly fitted or top-dose-only effect, or another doubt; inactive = no such curve, though single readings can be large; an effect the other way counts as inactive or inconclusive. Potency is the fitted concentration of half-maximal effect.

SMILES	Rango dissoc inh	Rango complex inh	Nrf2 inh	Nrf2 activator	A549 tox
CCOc1ccc(C2C(C(N)=O)=C(C)Nc3nc(-c4cccc(Cl)c4)nn32)cc1OC (centres undefined)	nt	nt	-23%	6%	3%
Cc1ccc(NC(=O)c2cc(S(=O)(=O)N3CCCCC3)cs2)cc1	6%	0%	8.2µM*	0%	-7%
c1ccc(-c2nc(NC3CCCC3)c3ccccc3n2)cc1	-4%	6%	23µM*	25%	?
COc1ccc(S(=O)(=O)N2CCN(c3ccccc3F)CC2)cc1-c1noc(C)n1	nt	nt	?	3%	?
Cc1ccc(Cl)cc1N1CCN(C(=O)CCS(=O)(=O)c2ccc3c(c2)NC(=O)CO3)CC1	-1%	-3%	16µM*	-1%	-14%
Cc1cccc(N2CCN(C(=O)C3CCN(c4ncnc5c4nc4n5CCCCC4)CC3)CC2)c1C	-13%	-2%	21µM*	0%	?
CN(CCC#N)C(=O)COC(=O)c1ccc(Cl)c(S(N)(=O)=O)c1	0%	-4%	-10%	0%	-10%
Cc1c(NC(=O)[C@@H](NC(=O)c2ccc(Cl)c([N+](=O)[O-])c2)C(C)C)c(=O)n(-c2ccccc2)n1C	9%	5%	1%	24%	0%
O=C(CSc1nc2ccccc2s1)N/N=C/c1ccco1	12%	4%	-2%	5µM*	-1%
CCc1nnc(NC(=O)c2ccc(Cl)c(S(=O)(=O)N3CCc4ccccc4C3)c2)s1	11%	-2%	18µM*	-1%	-4%
NS(=O)(=O)c1ccc(N=Nc2c[nH]c(=O)c(O)c2)cc1	23µM*	?	-21%	24%	23µM*
Cc1cc(OCC(=O)Nc2cc(S(=O)(=O)N3CCOCC3)ccc2N2CCCC2)ccc1C(C)C	9%	-3%	16µM*	-1%	-21%
Cc1ccc(Cl)cc1N1CCN(C(=O)CSc2cc(=O)n(C)c3ccccc23)CC1	nt	nt	16µM*	3%	-10%
Cc1cc2c(s1)c1cnn(Cc3c(F)ccc(F)c3F)c(=O)c1n2C	nt	nt	28%	nt	4%
COc1cc2ncnc(NCCc3ccccc3)c2cc1OC	5%	2%	23µM*	6%	-4%
Cc1ccn2c(=O)cc(COc3ccc(NC(=O)COc4ccc(Cl)cc4)cc3)nc2c1	nt	nt	nt	-1%	-2%
Cc1nnc(Sc2c(-c3ccccc3)c3ccc(Cl)cc3[nH]c2=O)s1	8%	3%	18µM*	-1%	-13%
O=C(Nc1nnc(SCc2ccc(F)cc2)s1)C1Cc2ccccc2CN1C(=O)c1ccco1 (centres undefined)	1%	-2%	16µM*	4%	?
CCc1ccc(NC(=O)Nc2ccc3c(c2)N(C)C(=O)CS3)cc1	-3%	0%	16µM*	-2%	-11%
COc1ccc(CN(CCN)C2CC(C)N(C)CC2C)cc1 (centres undefined)	-1%	-1%	0%	-1%	-19%
Cc1cccc(N2CCN(C(=O)C(NS(=O)(=O)c3cccs3)c3ccccc3)CC2)c1C (centres undefined)	-8%	0%	9.2µM*	0%	-14%
Cc1cc(C)c2[nH]c(C(=O)Nc3ccc(F)cc3Br)cc2c1	1%	1%	?	3%	5%
CN=c1scc(-c2ccc(F)cc2)n1/N=C/c1ccc(O)c(O)c1	-7%	0%	21µM*	18%	-16%
CCCCc1c(C)c(C#N)c2nc3ccccc3n2c1NCCN(C)C	?	?	6.5µM*	-1%	6.5µM*
CCOc1c(OC)cccc1C1CC(=O)Nc2cc3c(cc21)OCCO3 (centres undefined)	0%	-1%	7%	-1%	-1%
SMILES	Rango dissoc inh	Rango complex inh	Nrf2 inh	Nrf2 activator	A549 tox
O=C(O)COc1ccc(-c2nccc(-c3ccccn3)n2)cc1	10%	3%	2.1µM*	-1%	-1%
COc1cc2nc(C3CCC3)nc(N3CCN(c4ccccn4)CC3)c2cc1OC	1%	2%	26µM*	1%	?
Cc1cc(C)n(-c2ccc(C(=O)Nc3ccc(S(=O)(=O)NCc4ccco4)cc3)cc2)n1	-3%	0%	26µM*	-2%	?
O=C(OCc1nnc(-c2cccs2)o1)C1=NN(c2ccccc2)C(=O)CC1	-4%	0%	13%	1%	-2%
COC(=O)C1=C(C)NC(=S)NC1c1ccc(-c2cc(Cl)ccc2Cl)o1 (centres undefined)	-6%	0%	-19%	4%	?
CCOC(=O)N1CCN(C(=O)CCNS(=O)(=O)c2ccccc2)CC1	-6%	-3%	5%	-1%	0%
O=C(CSc1nnc(-c2ccncc2)n1Cc1ccco1)Nc1nc(-c2ccccc2)cs1	4%	4%	13µM*	0%	?
Cc1cc(C(=O)N/N=C/c2ccc([N+](=O)[O-])s2)c2ccccc2n1	16%	1%	?	0%	?
CN1CCN(C(=O)c2cc(COc3ccc(F)cc3Cl)on2)CC1c1ccccc1 (centres undefined)	-1%	1%	13µM*	5%	?
CCC(=O)Nc1ccccc1-c1nc2ccccc2n(CC(=O)c2ccc(C)c(C)c2)c1=O	nt	nt	13%	-1%	1%
Fc1ccc(-n2nnnc2-c2cnc(-c3cccs3)nc2C(F)(F)F)cc1	-1%	0%	15µM*	-2%	?
COc1ccc(N2CC(NC(=O)CCc3ccccc3)CC2=O)cc1OC (centres undefined)	nt	nt	nt	-1%	0%
COc1ccccc1Nc1c2ccccc2nc2ccccc12	-14%	-1%	15µM*	4%	?
CN(C)S(=O)(=O)c1ccc(S(=O)(=O)NCc2ccc3c(c2)OCO3)cc1	-5%	3%	-10%	1%	9%
CC1CCC/C=C/C(=O)c2c(O)cc(O)cc2CC(=O)O1 (centres undefined)	-2%	?	5.8µM*	-3%	13µM*
COc1ccc(S(=O)(=O)Nc2ccc(N3CCOCC3)cc2)cc1	23%	-5%	?	-1%	8%
CC(=O)N/C(=C\c1ccccc1)C(=O)OCc1ccccc1	-5%	-1%	7%	0%	-3%
COc1ccc(CNC(=O)O[C@H]2CN(C(=O)OC(C)C)N(C(=O)OC(C)C)[C@@H]3CN(S(=O)(=O)c4ccc(C)cc4)C[C@]23O)cc1OC	nt	nt	nt	0%	nt
